Laboratory results as given in PubChem BioAssay (EPA / NIEHS).
Calls of active or inactive are those of the source. How the source made its calls: active means hit-call score of the fitted dose curve at least 0.9, where 1 is the maximum; inactive means score below 0.9.

target: Heat shock factor protein 1 (Homo sapiens) (UniProt Q00613); experiment: ATG_HSE_CIS: Attagene CIS-FACTORIAL HepG2 Assay for human Heat Shock Transcription Factor 1 (HSE) (AID 2282953); conditions: HepG2 HSE cis-reporter, Attagene RNA transcription; actives raise or lower the signal
Sequence (Q00613 whole entry, looked up): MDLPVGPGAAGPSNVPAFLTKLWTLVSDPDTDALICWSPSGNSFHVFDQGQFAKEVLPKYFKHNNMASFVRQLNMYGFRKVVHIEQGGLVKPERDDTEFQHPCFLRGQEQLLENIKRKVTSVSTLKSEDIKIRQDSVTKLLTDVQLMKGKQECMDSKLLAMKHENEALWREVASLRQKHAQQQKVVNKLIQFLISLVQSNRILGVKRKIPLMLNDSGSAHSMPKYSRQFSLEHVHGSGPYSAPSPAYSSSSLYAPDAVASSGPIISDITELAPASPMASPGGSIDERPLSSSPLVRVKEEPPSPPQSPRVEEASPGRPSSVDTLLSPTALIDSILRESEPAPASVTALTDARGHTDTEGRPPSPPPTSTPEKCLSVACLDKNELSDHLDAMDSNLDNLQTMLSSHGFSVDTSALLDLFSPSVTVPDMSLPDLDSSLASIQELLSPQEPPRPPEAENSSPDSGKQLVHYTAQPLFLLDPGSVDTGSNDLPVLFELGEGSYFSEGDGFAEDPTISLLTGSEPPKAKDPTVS
Description: ATG_CIS is a cell-based, multiplexed-readout assay that uses HepG2, a human liver cell line, with measurements taken at 24 hours after chemical dosing in a 24-well plate.ATG_HSE_CIS is one of 52 assay component(s) measured or calculated from the ATG_CIS assay. It is designed to make measurements of mRNA induction, a form of inducible reporter, as detected with fluorescence intensity signals by Reverse transcription polymerase chain reaction (RT-PCR) and Capillary electrophoresis technology.Data from the assay component ATG_HSE_CIS was analyzed into 1 assay endpoint. This assay endpoint, ATG_HSE_CIS, was analyzed with bidirectional fitting relative to DMSO as the negative control and baseline of activity. Using a type of inducible reporter, measures of mRNA for gain or loss-of-signal activity can be used to understand the reporter gene at the transcription factor-level as they relate to the gene HSF1. Furthermore, this assay endpoint can be referred to as a primary readout, because this assay has produced multiple assay endpoints where this one serves a reporter gene function. To generalize the intended target to other relatable targets, this assay endpoint is annotated to the dna binding intended target family, where the subfamily is heat shock protein.
Human liver HepG2 cells are transiently transfected with multiple reporter transcription units (MRTUs) in 6-well plates using FuGene 6 reagent (Roche; 3 ml FuGene/1 mg DNA). The MRTU constructs are regulated by a cis-regulating element (promoter). […] A major difference between the CIS and TRANS system is that in CIS activities of endogenous TFs are measured, whereas the TRANS assay evaluates changes in activities of exogenous, chimeric NR-Gal4 proteins. […] At the end of 24 hour incubation, total RNA was isolated using TriZol reagent (Invitrogen). The isolated RNA is then reverse-transcribed using oligo(dT) primer and Mo-MLV reverse transcriptase (Invitrogen) with DNAse I (Ambion) treatment for 30 min. The one-tenth of the produced cDNA was amplified by PCR using Taq DNA polymerase (Invitrogen) and two reporter sequence-specific primers. The PCR products were fluorescently labeled by primer extension with 6-arboxyfluorescein (6-FAM) 5'-labeled reporter sequence-specific primer (2 min at 95 C, 20 s at 68 C and 10 min at 72 C) and these products were digested with 5U of HpaI (New England Biolabs) for 2h at 37 C. The fragments were purified using Qiaquick PCR columns (Qiagen), analyzed on an ABI 3130xL genetic analyzer (Applied Biosystems) with peak positions identified by using a set of X-rhodamine (ROX)-labeled MapMarker1000 molecular weight standards (BioVentures). The raw capillary electrophoresis data was processed using Attagraph software (Attagene).

Row | Structure (SMILES) | AC50 | outcome
1 | [F][Sn]([c]1ccccc1)([c]1ccccc1)[c]1ccccc1 | 0.324 µM (active) | 
2 | CCN(CCO)CCO |  | inactive
3 | CC(C)(C)c1ccccc1O |  | inactive
4 | C=C(C)C(=O)OCC(CC)CCCC (stereo not given) |  | inactive
5 | C=CCc1ccccc1O |  | inactive
6 | CCCSP(=S)(OCC)Oc1ccc(Cl)cc1Cl (stereo not given) |  | inactive
7 | CCCCCCCCCCCCN(C)C | 56.1 µM (active) | 
8 | N#CCC#N |  | inactive
9 | CCOP(=S)(OCC)SCSc1cc(Cl)ccc1Cl |  | inactive
10 | OCC(c1ccc(Cl)cc1)c1ccc(Cl)cc1 | 52.8 µM (active) | 
11 | Nc1ccc(-c2ccccc2)cc1 |  | inactive
12 | Cc1cc(C(F)(C(F)(F)F)C(F)(F)F)ccc1NC(=O)c1cccc(I)c1C(=O)NC(C)(C)CS(C)(=O)=O |  | inactive
13 | CCOc1ccc(N)cc1 |  | inactive
14 | CCCSP(=S)(OCC)Oc1ccc(SC)cc1 (stereo not given) |  | inactive
15 | CC(F)(F)CC(F)(F)F |  | inactive
16 | O=c1[nH]c(=O)n(Cl)c(=O)n1Cl |  | inactive
17 | O=c1[nH]c2ccccc2n1C1CCN(CCCC(c2ccc(F)cc2)c2ccc(F)cc2)CC1 |  | inactive
18 | O=C1c2ccccc2C(=O)C1C(=O)C(c1ccccc1)c1ccc(Cl)cc1 (stereo not given) | 62.8 µM (active) | 
19 | Oc1c(Br)cc(Br)cc1Br |  | inactive
20 | Oc1c(Cl)cc(Cl)cc1Cl |  | inactive

Row | Structure (SMILES) | AC50 | outcome
21 | Brc1ccc(Br)cc1 |  | inactive
22 | OC[P+](CO)(CO)CO |  | inactive
23 | Cc1cc(Cl)ccc1OCCCC(=O)O |  | inactive
24 | CC(C)CP(=S)(S)CC(C)C |  | inactive
25 | Cc1cccc(N=Nc2ccc(N(C)C)cc2)c1 |  | inactive
26 | O=C(N[C@H]1CN2CCC1CC2)c1ccc2c(c1)OCCO2 |  | inactive
27 | O=S(=O)(Oc1ccc(Cl)cc1)c1ccc(Cl)cc1 |  | inactive
28 | NNCCO |  | inactive
29 | CCCCN(CCCC)C(=S)S | 47.9 µM (active) | 
30 | CN(N=O)C(N)=O |  | inactive
31 | O=[N+]([O-])c1cc([As](=O)(O)O)ccc1O |  | inactive
32 | N#CS |  | inactive
33 | OC(Cc1ccccc1Cl)(Cn1[nH]cnc1=S)C1(Cl)CC1 (stereo not given) | 140 µM (active) | 
34 | N#Cc1ccncc1 |  | inactive
35 | NC(=O)c1ccc(N)nc1 |  | inactive
36 | Cc1ccc2nc3sc(=O)sc3nc2c1 | 12.3 µM (active) | 
37 | O=C(Cc1ccccc1)OCCc1ccccc1 |  | inactive
38 | CC(=O)CN(CC(C)=O)N=O |  | inactive
39 | [Cl][Sn]([c]1ccccc1)([c]1ccccc1)[c]1ccccc1 | 0.243 µM (active) | 
40 | O=S(=O)(C(Cl)(Cl)Cl)C(Cl)(Cl)Cl | 7.93 µM (active) | 
